Reference: the supplement of paper PMC12669032
Values without a mark were called inactive.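 How the source made its calls: active = AUC reduced over 20% with Padj below 0.05 in at least 2 of 3 replicates; inactive = otherwise.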

Assays:
Experiment in all cases: growth AUC relative to DMSO control (median of replicates) (fraction); higher = more growth (less inhibition), active = hit call of the paper
Details in all cases: 20 µM; 24 h
Akkermansia muciniphila = system: Akkermansia muciniphila
Procedure, shortened: (§1)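 In round-bottom 96-well plates sealed with pierced gas-permeable seals, gut bacterial monocultures in mGAM were grown anaerobically at 37 °C from OD600 0.05 with 20 µM compound (1% DMSO). OD600 readings were taken hourly for 24 h, and the minimum OD was set to 0. Area under the growth curve was then normalised to the plate median of solvent-only wells, or to row and column medians on the industrial chemical plate. The value given is the median of three biological replicates grown on separate days.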

Bacteroides caccae = system: Bacteroides caccae
Procedure, shortened: as §1

Bacteroides clarus = system: Bacteroides clarus
Procedure, shortened: as §1

Bacteroides dorei = system: Bacteroides dorei
Procedure, shortened: as §1

Bacteroides stercoris = system: Bacteroides stercoris
Procedure, shortened: as §1

[1] = system: Bacteroides thetaiotaomicron
Procedure, shortened: as §1

Bacteroides uniformis = system: Bacteroides uniformis
Procedure, shortened: as §1

[2] = system: Bifidobacterium longum subsp. longum
Procedure, shortened: as §1

Clostridium difficile = system: Clostridium difficile
Procedure, shortened: as §1

Collinsella aerofaciens = system: Collinsella aerofaciens
Procedure, shortened: as §1

Coprococcus comes = system: Coprococcus comes
Procedure, shortened: as §1

Escherichia coli ED1a = system: Escherichia coli ED1a
Procedure, shortened: as §1

Escherichia coli IAI1 = system: Escherichia coli IAI1
Procedure, shortened: as §1

Eubacterium rectale = system: Eubacterium rectale
Procedure, shortened: as §1

[3] = system: Fusobacterium nucleatum subsp. animalis
Procedure, shortened: as §1

Lactobacillus gasseri = system: Lactobacillus gasseri
Procedure, shortened: as §1

Lactobacillus paracasei = system: Lactobacillus paracasei
Procedure, shortened: as §1

Odoribacter splanchnicus = system: Odoribacter splanchnicus
Procedure, shortened: as §1

[4] = system: Parabacteroides distasonis
Procedure, shortened: as §1

Parabacteroides merdae = system: Parabacteroides merdae
Procedure, shortened: as §1

Row | Compound | growth AUC (Akkermansia muciniphila) | growth AUC (Bacteroides caccae) | growth AUC (Bacteroides clarus) | growth AUC (Bacteroides dorei) | growth AUC (Bacteroides stercoris) | growth AUC [1] | growth AUC (Bacteroides uniformis) | growth AUC [2] | growth AUC (Clostridium difficile) | growth AUC (Collinsella aerofaciens) | growth AUC (Coprococcus comes) | growth AUC (Escherichia coli ED1a) | growth AUC (Escherichia coli IAI1) | growth AUC (Eubacterium rectale) | growth AUC [3] | growth AUC (Lactobacillus gasseri) | growth AUC (Lactobacillus paracasei) | growth AUC (Odoribacter splanchnicus) | growth AUC [4] | growth AUC (Parabacteroides merdae)
1 | c1ccc2cc3ccccc3cc2c1 | 0.776 (active) | 0.972 | 1 | 1 | 1.01 | 0.987 | 0.999 | 0.81 | 0.997 | 0.961 | 0.927 | 0.987 | 0.967 | 1.27 | 1.01 | 0.914 | 0.923 | 0.999 | 0.758 | 0.958
2 | CCCCOC(=O)C(C)Oc1ccc(Oc2ccc(C(F)(F)F)cn2)cc1 (stereo not given) | 1.13 | 1.01 | 0.977 | 0.951 | 1.08 | 0.959 | 0.891 | 0.681 (active) | 1.01 | 0.963 | 0.987 | 1.02 | 1.01 | 1.09 | 0.997 | 0.914 | 0.985 | 1.02 | 0.768 | 0.961
3 | CCNc1nc(NC(C)(C)C)nc(OC)n1 | 0.972 | 0.985 | 0.998 | 0.992 | 1.11 | 0.987 | 0.985 | 1.02 | 0.998 | 1.07 | 1.03 | 1.04 | 1.03 | 1.06 | 1.01 | 1.03 | 1.01 | 1.07 | 1.07 | 0.99
4 | Nc1cccc(O)c1 | 0.979 | 1.03 | 1.02 | 1 | 0.939 | 1.03 | 1.03 | 1.06 | 1.03 | 0.998 | 1.06 | 1.01 | 1.01 | 0.984 | 1 | 1.04 | 0.94 | 0.975 | 0.993 | 1
5 | Br[C@@H]1CC[C@@H](Br)[C@@H](Br)CC[C@@H](Br)[C@@H](Br)CC[C@H]1Br | 1.01 | 0.983 | 0.795 (active) | 0.924 | 0.573 (active) | 0.967 | 0.928 | 0.779 (active) | 1.01 | 0.796 (active) | 0.934 | 0.897 | 0.979 | 1 | 1.01 | 0.947 | 0.996 | 0.983 | 0.682 (active) | 0.931
6 | Oc1c(Cl)cc(Cl)c(Cl)c1Cc1c(O)c(Cl)cc(Cl)c1Cl | 0.193 (active) | 0.0131 (active) | 0.0212 (active) | 0.0142 (active) | 0.00917 (active) | 0.00403 (active) | 0.0126 (active) | 0.0988 (active) | 0.0083 (active) | 0.0126 (active) | 0.19 (active) | 0.867 | 0.856 | 0.0106 (active) | 0.078 (active) | 0.037 (active) | 0.0796 (active) | 0.018 (active) | 0.026 (active) | 0.0156 (active)
7 | CC(C)NS(=O)(=O)NC(=O)c1cc(NC(N)=O)c(F)cc1Cl | 1.06 | 1 | 0.988 | 0.959 | 0.991 | 0.808 | 1.02 | 1.02 | 1.06 | 0.981 | 0.928 | 1.01 | 0.971 | 1.01 | 1 | 0.907 | 1.1 | 0.976 | 1.02 | 0.98
8 | COCC(=O)N(c1c(C)cccc1C(=O)O)C(C)C(=O)O (stereo not given) | 0.834 | 1.02 | 0.979 | 1.01 | 0.917 | 0.967 | 0.974 | 0.907 | 1.04 | 1 | 1.01 | 0.986 | 0.978 | 0.949 | 0.879 | 1.07 | 0.734 | 1.1 | 1.01 | 0.989
9 | C=CCc1ccc(O)c(OC)c1 | 0.933 | 0.993 | 1.04 | 1 | 0.975 | 0.967 | 1.03 | 1.01 | 1.01 | 0.973 | 0.971 | 1.03 | 1 | 1.01 | 1 | 0.95 | 0.957 | 0.96 | 0.97 | 0.996
10 | CCCCCCCCOC(=O)COc1cc(Cl)c(Cl)cc1Cl | 1.05 | 0.98 | 1 | 0.968 | 1.11 | 1.01 | 0.982 | 0.97 | 1.02 | 0.94 | 0.946 | 1.02 | 1.01 | 0.995 | 1.02 | 0.977 | 1.11 | 1.08 | 1.03 | 1.01
11 | COc1cc(OC)nc(NC(=O)NS(=O)(=O)Nc2ccccc2C(=O)C2CC2)n1 | 0.985 | 0.988 | 0.943 | 0.963 | 0.983 | 0.961 | 0.915 | 0.961 | 1.01 | 0.997 | 0.952 | 1 | 0.978 | 0.807 | 0.97 | 1.07 | 1.01 | 0.963 | 0.964 | 0.913
12 | COC(=O)c1cccc(C)c1S(=O)(=O)NC(=O)Nc1nc(OCC(F)(F)F)nc(N(C)C)n1 | 0.973 | 0.963 | 0.995 | 1.01 | 1.01 | 0.985 | 0.981 | 0.992 | 0.987 | 1.01 | 0.967 | 0.992 | 0.997 | 0.963 | 0.956 | 1.05 | 0.936 | 0.997 | 1.02 | 0.99
13 | N#Cc1cc(Cl)c(O)c(Cl)c1 | 1.12 | 1 | 1 | 0.982 | 0.935 | 0.994 | 0.947 | 1.03 | 0.997 | 1 | 1.02 | 0.926 | 0.9 | 0.972 | 1.03 | 1.17 | 1.03 | 0.998 | 0.956 | 0.93
14 | C#CCN(C)c1c(C#N)cnn1-c1nn2c(c1Cl)CCCC2 | 0.903 | 0.935 | 0.931 | 0.987 | 0.851 | 0.933 | 0.914 | 0.995 | 1 | 1.02 | 0.998 | 0.999 | 1.02 | 1.07 | 0.972 | 1.05 | 1.05 | 1.05 | 0.98 | 1.01
15 | CC(C)OC(=O)c1cc(C(=O)OC(C)C)cc([N+](=O)[O-])c1 | 0.939 | 0.977 | 0.987 | 0.974 | 0.933 | 0.933 | 0.924 | 0.932 | 0.992 | 0.947 | 0.97 | 0.998 | 0.988 | 0.972 | 0.98 | 0.968 | 0.964 | 1.06 | 0.963 | 0.921
16 | CCOCCc1ccc(OCCNc2ncnc(CC)c2Cl)c(C)c1C | 0.937 | 0.929 | 0.883 | 0.942 | 0.975 | 0.915 | 0.887 | 0.923 | 0.998 | 0.94 | 0.978 | 0.999 | 0.961 | 0.846 | 1.07 | 0.883 | 0.929 | 1.01 | 0.903 | 0.92
